Assay results taken from PubChem BioAssay (EPA / NIEHS).
Values joined by “and” are separate entries in the source; they are usually repeats but may differ in a detail not shown here. Equal entries are not always repeated. Some compounds were tested as several samples or in several runs, with calls that do not always agree. Active and inactive are the calls of the source. How the source made its calls: active means hit-call score of the fitted dose curve at least 0.9, where 1 is the maximum; inactive means score below 0.9.

Experiments:
[1] = read-out: Interleukin-8 (IL8), CXCL8 (gene 3576); test: BSK_CASM3C_IL8: BioMAP Diversity Plus: CASM3C Assay for Interleukin-8 (IL8) Biomarker Activity (AID 2283042); details: primary human coronary artery smooth muscle cells; actives raise or lower the signal;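 further: IL-8 protein level quantified by ELISA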
[2] = read-out: Human Leukocyte Antigen - DR isotype (HLADR), HLA-DRA (gene 3122); test: BSK_CASM3C_HLADR: BioMAP Diversity Plus: CASM3C Assay for Human Leukocyte Antigen - DR isotype (HLADR) Biomarker Activity (AID 2283043); details: primary human coronary artery smooth muscle cells; actives raise or lower the signal;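 further: cell-surface HLA-DR protein level quantified by ELISA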
[3] = read-out: Macrophage colony-stimulating factor (MCSF), CSF1 (gene 1435); test: BSK_CASM3C_MCSF: BioMAP Diversity Plus: CASM3C Assay for Macrophage colony-stimulating factor (MCSF) Biomarker Activity (AID 2283044); details: primary human coronary artery smooth muscle cells; actives raise or lower the signal;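 further: M-CSF protein amount quantified by ELISA after 24 h exposure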
[4] = read-out: Low-density lipoprotein receptor (LDLR), LDLR (gene 3949); test: BSK_CASM3C_LDLR: BioMAP Diversity Plus: CASM3C Assay for Low-density lipoprotein receptor (LDLR) Biomarker Activity (AID 2283045); details: primary human coronary artery smooth muscle cells; actives raise or lower the signal;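 further: LDLR protein level on the cell surface quantified by ELISA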
[5] = read-out: Monocyte Chemoattractant Protein-1 (MCP1), CCL2 (gene 6347); test: BSK_CASM3C_MCP1: BioMAP Diversity Plus: CASM3C Assay for Monocyte Chemoattractant Protein-1 (MCP1) Biomarker Activity (AID 2283046); details: primary human coronary artery smooth muscle cells; actives raise or lower the signal;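 further: MCP-1 level quantified by ELISA 24 h after dosing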
[6] = BSK_CASM3C_Proliferation: Cell Proliferation Assessment in the BioMAP Diversity Plus: CASM3C Assay (AID 2283047); details: primary human coronary artery smooth muscle cells;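 further: sulforhodamine B total protein stain as relative cell number at 560 nm; sub-confluent cells exposed 48 h before staining; fitted both ways against DMSO so gain or loss of cell number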
[7] = read-out: Monokine induced gamma interferon (MIG), CXCL9 (gene 4283); test: BSK_CASM3C_MIG: BioMAP Diversity Plus: CASM3C Assay for Monokine induced gamma interferon (MIG) Biomarker Activity (AID 2283048); details: primary human coronary artery smooth muscle cells; actives raise or lower the signal;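 further: MIG protein level measured by ELISA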
[8] = read-out: serum amyloid A (SAA), SAA1 (gene 6288); test: BSK_CASM3C_SAA: BioMAP Diversity Plus: CASM3C Assay for serum amyloid A (SAA) Biomarker Activity (AID 2283049); details: primary human coronary artery smooth muscle cells; actives raise or lower the signal;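 further: SAA protein level quantified by ELISA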
[9] = BSK_CASM3C_SRB: Viability Assessment in the BioMAP Diversity Plus: CASM3C Assay (AID 2283050); details: primary human coronary artery smooth muscle cells;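 further: total protein by SRB staining as cytotoxicity measure in parallel cultures; cells exposed to compound for 24 h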
[10] = read-out: Thrombomodulin, THBD (gene 7056); test: BSK_CASM3C_Thrombomodulin: BioMAP Diversity Plus: CASM3C Assay for Thrombomodulin Biomarker Activity (AID 2283051); details: primary human coronary artery smooth muscle cells; actives raise or lower the signal;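 further: thrombomodulin protein level measured by ELISA 24 h after dosing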

Measured: AC50

COC(=O)c1ccccc1S(=O)(=O)NC(=O)N(C)c1nc(C)nc(OC)n1
inactive: [1] | [2] | [3] | [4] | [5] | [6] | [7] | [8] | [9] | [10]

CC(C)(C)C(O)/C(=C\c1ccc(Cl)cc1Cl)n1cncn1 (configuration not stated)
inactive: [1] | [2] | [3] | [4] | [5] | [7] | [8] | [9]
active: [6] 20 µM | [10] 15 µM

O=S1OCC2C(CO1)C1(Cl)C(Cl)=C(Cl)C2(Cl)C1(Cl)Cl (configuration not stated)
inactive: [4]
active: [1] 29.6 µM | [2] 32.5 µM | [3] 31.5 µM | [5] 31.7 µM | [6] 32.7 µM | [7] 32.1 µM | [8] 32.7 µM | [9] 32.4 µM | [10] 14.3 µM

N#CN
inactive: [1] | [2] | [3] | [4] | [5] | [6] | [7] | [8] | [9] | [10]

COP(=S)(OC)Oc1ccc([N+](=O)[O-])cc1
active: [5] 0.877 µM
inactive: [1] | [2] | [3] | [4] | [6] | [7] | [8] | [9] | [10]

CCCN(CCC)c1c([N+](=O)[O-])cc(C(F)(F)F)cc1[N+](=O)[O-]
inactive: [1] | [2] | [3] | [4] | [5] | [6] | [7] | [8] | [9] | [10]

O=C1c2ccccc2C(=O)N1SC(Cl)(Cl)Cl
inactive: [4] | [8]
active: [1] 38.6 µM | [2] 28.7 µM | [3] 16 µM | [5] 30 µM | [6] 18.8 µM | [7] 30.4 µM | [9] 29 µM | [10] 4.99 µM

CC1(c2ccc(Oc3ccccc3)cc2)OC(=O)N(Nc2ccccc2)C1=O (configuration not stated)
inactive: [1] | [2] | [3] | [4] | [5] | [7] | [8] | [9] | [10]
active: [6] 13.7 µM

COP(=S)(OC)Oc1ccc(SC)c(C)c1
inactive: [1] | [2] | [3] | [4] | [5] | [6] | [7] | [8] | [9] | [10]

COC(=O)c1ccccc1CS(=O)(=O)NC(=O)Nc1nc(OC)cc(OC)n1
inactive: [1] | [2] | [3] | [4] | [5] | [6] | [7] | [8] | [9] | [10]

O=C(O)COc1ccc(Cl)cc1Cl
inactive: [1] | [2] | [3] | [4] | [5] | [6] | [7] | [8] | [9] | [10]

Oc1ccc(Cl)cc1Cc1ccccc1
inactive: [1] | [4] | [7] | [10]
active: [1] 31.5 µM [middle of 5 runs] | [2] 31.1 µM [middle of 7 runs] | [3] 29.6 µM [middle of 7 runs] | [4] 29.1 µM [middle of 5 runs] | [5] 37.5 µM [middle of 4 runs] | [6] 32.2 µM [middle of 7 runs] | [7] 32.7 µM [middle of 6 runs] | [8] 31.1 µM [middle of 6 runs] | [9] 32.4 µM [middle of 7 runs]

O=[N+]([O-])/N=C1\NCCN1Cc1ccc(Cl)nc1
inactive: [1] | [2] | [3] | [4] | [5] | [6] | [7] | [8] | [9] | [10]

ClC1C(Cl)C(Cl)C(Cl)C(Cl)C1Cl (configuration not stated)
active: [3] 32.4 µM | [4] 27.8 µM | [6] 20 µM and 29.6 µM | [8] 34.8 µM | [9] 35.2 µM
inactive: [1] | [2] | [3] | [4] | [5] | [6] | [7] | [8] | [9] | [10]

CCS(=O)(=O)c1cccnc1S(=O)(=O)NC(=O)Nc1nc(OC)cc(OC)n1
active: [8] 16.4 µM
inactive: [1] | [2] | [3] | [4] | [5] | [6] | [7] | [9] | [10]

CCc1ccc(C(=O)NN(C(=O)c2cc(C)cc(C)c2)C(C)(C)C)cc1
inactive: [1] | [2] | [3] | [4] | [5] | [7] | [8] | [9] | [10]
active: [6] 22.9 µM

O=C(O)C(F)(F)C(F)(F)C(F)(F)C(F)(F)C(F)(F)C(F)(F)C(F)(F)F
active: [6] 16.6 µM | [7] 36.6 µM
inactive: [1] | [2] | [3] | [4] | [5] | [6] | [7] | [8] | [9] | [10]

CCOCN(C(=O)CCl)c1c(C)cccc1CC
active: [1] 15.8 µM | [6] 30 µM | [10] 16.8 µM
inactive: [2] | [3] | [4] | [5] | [7] | [8] | [9]

O=C(O)CCCOc1ccc(Cl)cc1Cl
inactive: [1] | [2] | [3] | [4] | [5] | [6] | [7] | [8] | [9] | [10]

O=C(NC(=O)c1c(F)cccc1F)Nc1ccc(OC(F)(F)C(F)OC(F)(F)F)c(Cl)c1 (configuration not stated)
inactive: [1] | [2] | [3] | [4] | [5] | [6] | [7] | [8] | [9] | [10]

COC(=O)c1ccccc1S(=O)(=O)NC(=O)Nc1nc(C)nc(OC)n1
inactive: [1] | [2] | [3] | [4] | [5] | [6] | [7] | [8] | [9] | [10]

CC(C)(C)C(O)C(Oc1ccc(Cl)cc1)n1cncn1 (configuration not stated)
inactive: [1] | [2] | [3] | [4] | [5] | [6] | [7] | [8] | [9] | [10]

CCC(C)Nc1c([N+](=O)[O-])cc(C(C)(C)C)cc1[N+](=O)[O-] (configuration not stated)
inactive: [1] | [2] | [3] | [4] | [5] | [6] | [7] | [8] | [9] | [10]

O=C(Nc1ccccc1)Nc1cnns1
inactive: [1] | [2] | [3] | [4] | [5] | [6] | [7] | [8] | [9] | [10]

O=S(=O)(O)C(F)(F)C(F)(F)C(F)(F)C(F)(F)C(F)(F)C(F)(F)C(F)(F)C(F)(F)F
active: [7] 47.3 µM and 52.5 µM
inactive: [1] | [2] | [3] | [4] | [5] | [6] | [7] | [8] | [9] | [10]

CCC(C)(C)C(=O)OC1=C(c2ccc(Cl)cc2Cl)C(=O)OC12CCCCC2
inactive: [1] | [2] | [4] | [5] | [7] | [8]
active: [3] 13.7 µM | [6] 25.7 µM | [9] 28.7 µM | [10] 10.5 µM

COP(=O)(OC)OC=C(Cl)Cl
active: [6] 8.32 µM
inactive: [1] | [2] | [3] | [4] | [5] | [7] | [8] | [9] | [10]

Oc1cc(Cl)ccc1Oc1ccc(Cl)cc1Cl
inactive: [10]
active: [1] 37.7 µM [middle of 4 runs] | [2] 29.4 µM [middle of 4 runs] | [3] 34 µM [middle of 4 runs] | [4] 30 µM [middle of 4 runs] | [5] 33.6 µM and 37.7 µM and 31.4 µM | [6] 17.6 µM [middle of 4 runs] | [7] 37.8 µM [middle of 4 runs] | [8] 32 µM [middle of 4 runs] | [9] 33.1 µM [middle of 4 runs] | [10] 4.67 µM

CC1(C)C(C=C(Cl)Cl)C1C(=O)OC(C#N)c1ccc(F)c(Oc2ccccc2)c1 (configuration not stated)
active: [10] 33.8 µM
inactive: [1] | [2] | [3] | [4] | [5] | [6] | [7] | [8] | [9]

CCCN(CCOc1c(Cl)cc(Cl)cc1Cl)C(=O)n1ccnc1
inactive: [1] | [2] | [3] | [4] | [5] | [7] | [8] | [9]
active: [6] 26.8 µM | [10] 3.97 µM

N#Cc1c(Cl)c(Cl)c(Cl)c(C#N)c1Cl
active: [1] 3.36 µM | [2] 6.09 µM | [3] 3.31 µM | [5] 3.56 µM | [6] 0.148 µM | [7] 2.14 µM | [8] 4.82 µM | [9] 2 µM
inactive: [4] | [10]

OCCOc1ccccc1
inactive: [1] | [2] | [3] | [4] | [5] | [6] | [7] | [9] | [10]
active: [8] 20 µM

[2H]C1([2H])[n+]2ccccc2-c2cccc[n+]2C1([2H])[2H]
active: [5] 0.156 µM | [6] 10.6 µM
inactive: [1] | [2] | [3] | [4] | [7] | [8] | [9] | [10]

CC[C@H](C)[C@H]1O[C@]2(C=C[C@@H]1C)C[C@@H]1C[C@@H](C/C=C(\C)[C@@H](O[C@H]3C[C@H](OC)[C@@H](O[C@H]4C[C@H](OC)[C@@H](O)[C@H](C)O4)[C@H](C)O3)[C@@H](C)/C=C/C=C3\CO[C@@H]4[C@H](O)C(C)=C[C@@H](C(=O)O1)[C@]34O)O2 (tested in a mixture with another compound)
active: [1] 17.4 µM | [2] 9.73 µM | [3] 20 µM | [5] 11.7 µM | [6] 6.85 µM | [7] 29.7 µM | [9] 15 µM
inactive: [4] | [8] | [10]
